# Test results from paper PMC7862700, “An all-to-all approach to the identification of sequence-specific readers for epigenetic DNA modifications on cytosine”.
# Key:
# Assay in all cases: DAPPL (digital affinity profiling via proximity ligation, sequencing); 10 mM Tris-HCl pH 7.5, 50 mM NaCl, 1 mM DTT, 4% glycerol, room temperature, 30 min; GST-TFs on glutathione beads, 16-mer random dsDNA library, 0.1% formaldehyde crosslink after washing; high values mean tight binding
# FLI1 = target: T1, FLI1 (Homo sapiens, UniProt Q01543 1-452); details: protein: recombinant; tags: N-terminal GST; dsDNA, one strand shown
# T1 sequence: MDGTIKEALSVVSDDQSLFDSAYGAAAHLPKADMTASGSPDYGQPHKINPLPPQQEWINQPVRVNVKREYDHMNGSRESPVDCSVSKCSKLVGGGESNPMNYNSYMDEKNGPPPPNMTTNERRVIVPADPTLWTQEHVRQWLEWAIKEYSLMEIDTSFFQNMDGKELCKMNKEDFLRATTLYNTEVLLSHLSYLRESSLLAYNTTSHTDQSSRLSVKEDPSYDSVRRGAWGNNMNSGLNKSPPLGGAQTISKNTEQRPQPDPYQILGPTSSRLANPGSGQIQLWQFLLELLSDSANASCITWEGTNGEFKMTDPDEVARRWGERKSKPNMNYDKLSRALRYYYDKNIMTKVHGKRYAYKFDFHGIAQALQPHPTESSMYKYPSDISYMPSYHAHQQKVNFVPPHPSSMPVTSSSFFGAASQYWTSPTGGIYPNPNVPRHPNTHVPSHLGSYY
# Summary of the method: (§1)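 Human transcription factors fused to GST were expressed in yeast, captured on glutathione beads, given DNA barcodes and pooled with a GST-only negative control. Pools were incubated with 200 nmole of a 16-mer random double-stranded DNA library in Tris/NaCl/DTT/glycerol buffer at room temperature for 30 min. They were then washed, crosslinked with 0.1% formaldehyde, proximity-ligated (BsaI/T4 ligase, 1 h, 37 °C), PCR-amplified and sequenced on an Illumina NextSeq500. Binding signal is each 6-mer's read frequency for a factor divided by its frequency for the GST control.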
# ELK1 = target: T2, ELK1 (Homo sapiens, UniProt P19419 1-428); details: protein: recombinant; tags: N-terminal GST; dsDNA, one strand shown
# T2 sequence: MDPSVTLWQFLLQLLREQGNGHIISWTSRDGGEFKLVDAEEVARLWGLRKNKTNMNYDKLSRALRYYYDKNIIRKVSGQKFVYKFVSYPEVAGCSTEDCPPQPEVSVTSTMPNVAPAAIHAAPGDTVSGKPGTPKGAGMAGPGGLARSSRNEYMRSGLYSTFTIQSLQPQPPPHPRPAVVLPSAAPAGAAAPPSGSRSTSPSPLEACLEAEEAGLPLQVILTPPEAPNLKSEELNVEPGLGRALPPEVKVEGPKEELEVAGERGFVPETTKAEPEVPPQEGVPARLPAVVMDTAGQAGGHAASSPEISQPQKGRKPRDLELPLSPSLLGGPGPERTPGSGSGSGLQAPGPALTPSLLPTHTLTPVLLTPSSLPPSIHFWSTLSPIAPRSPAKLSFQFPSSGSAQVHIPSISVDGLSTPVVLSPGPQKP
# Summary of the method: as §1
# GABPA = target: T3, GABPA (Homo sapiens, UniProt Q06546 1-454); details: protein: recombinant; tags: N-terminal GST; dsDNA, one strand shown
# T3 sequence: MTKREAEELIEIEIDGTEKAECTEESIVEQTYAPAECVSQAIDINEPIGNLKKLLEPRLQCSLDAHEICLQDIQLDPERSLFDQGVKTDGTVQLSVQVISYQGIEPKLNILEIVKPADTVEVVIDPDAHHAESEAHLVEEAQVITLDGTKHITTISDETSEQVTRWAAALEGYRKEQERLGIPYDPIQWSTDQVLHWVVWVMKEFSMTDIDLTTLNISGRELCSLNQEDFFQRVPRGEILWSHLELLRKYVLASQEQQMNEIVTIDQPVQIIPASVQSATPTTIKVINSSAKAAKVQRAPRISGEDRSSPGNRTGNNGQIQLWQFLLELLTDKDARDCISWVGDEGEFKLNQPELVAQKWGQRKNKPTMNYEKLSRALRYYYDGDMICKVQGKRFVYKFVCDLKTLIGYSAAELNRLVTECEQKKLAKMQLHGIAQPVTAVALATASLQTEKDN
# Summary of the method: as §1
# ERG = target: T4, ERG (Homo sapiens, UniProt P11308 1-479); details: protein: recombinant; tags: N-terminal GST; dsDNA, one strand shown
# T4 sequence: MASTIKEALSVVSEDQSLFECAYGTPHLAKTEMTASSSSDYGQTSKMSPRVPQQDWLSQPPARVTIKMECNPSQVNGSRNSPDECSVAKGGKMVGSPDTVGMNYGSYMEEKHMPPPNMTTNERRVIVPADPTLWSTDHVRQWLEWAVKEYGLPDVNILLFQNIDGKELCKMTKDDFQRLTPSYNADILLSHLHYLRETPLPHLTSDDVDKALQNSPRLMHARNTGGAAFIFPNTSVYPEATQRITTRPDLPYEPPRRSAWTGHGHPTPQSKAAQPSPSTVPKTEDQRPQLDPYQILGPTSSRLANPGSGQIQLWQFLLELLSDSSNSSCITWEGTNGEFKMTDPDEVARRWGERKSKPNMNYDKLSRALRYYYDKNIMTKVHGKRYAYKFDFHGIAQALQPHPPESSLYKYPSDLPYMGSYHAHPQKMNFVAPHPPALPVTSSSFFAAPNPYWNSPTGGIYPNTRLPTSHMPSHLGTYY
# Summary of the method: as §1
# ELF1 = ELF1 (Homo sapiens, UniProt P32519 1-619); details: protein: recombinant; tags: N-terminal GST; dsDNA, one strand shown
# Summary of the method: as §1
# EHF = target: T5, EHF (Homo sapiens, UniProt Q9NZC4 1-300); details: protein: recombinant; tags: N-terminal GST; dsDNA, one strand shown
# T5 sequence: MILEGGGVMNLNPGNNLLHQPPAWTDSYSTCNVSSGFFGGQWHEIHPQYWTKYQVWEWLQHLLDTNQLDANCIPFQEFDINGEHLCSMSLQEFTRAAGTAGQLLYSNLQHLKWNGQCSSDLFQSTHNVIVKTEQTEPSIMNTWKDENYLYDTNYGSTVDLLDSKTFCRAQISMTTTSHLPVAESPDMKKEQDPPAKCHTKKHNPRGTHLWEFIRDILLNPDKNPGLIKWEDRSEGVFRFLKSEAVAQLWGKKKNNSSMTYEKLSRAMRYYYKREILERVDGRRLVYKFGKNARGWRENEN
# Summary of the method: as §1
# SPI1 = SPI1 (Homo sapiens, UniProt P17947 1-270); details: protein: recombinant; tags: N-terminal GST; dsDNA, one strand shown
# Summary of the method: as §1
# SPIB = SPIB (Homo sapiens, UniProt Q01892 1-262); details: protein: recombinant; tags: N-terminal GST; dsDNA, one strand shown
# Summary of the method: as §1
# ELK3 = target: T6, ELK3 (Homo sapiens, UniProt P41970 1-407); details: protein: recombinant; tags: N-terminal GST; dsDNA, one strand shown
# T6 sequence: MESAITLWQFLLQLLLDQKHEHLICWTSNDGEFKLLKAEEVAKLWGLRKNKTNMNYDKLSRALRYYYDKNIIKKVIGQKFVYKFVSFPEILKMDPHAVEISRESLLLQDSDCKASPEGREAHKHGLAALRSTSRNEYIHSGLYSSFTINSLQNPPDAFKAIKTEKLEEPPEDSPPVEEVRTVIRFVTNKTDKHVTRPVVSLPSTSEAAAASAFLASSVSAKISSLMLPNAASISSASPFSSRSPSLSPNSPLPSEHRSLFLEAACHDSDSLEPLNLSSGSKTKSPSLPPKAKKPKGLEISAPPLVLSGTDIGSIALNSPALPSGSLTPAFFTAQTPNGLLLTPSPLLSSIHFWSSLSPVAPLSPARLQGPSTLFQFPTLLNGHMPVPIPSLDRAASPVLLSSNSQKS
# Summary of the method: as §1
# FEV = target: T7, FEV (Homo sapiens, UniProt Q99581 1-238); details: protein: recombinant; tags: N-terminal GST; dsDNA, one strand shown
# T7 sequence: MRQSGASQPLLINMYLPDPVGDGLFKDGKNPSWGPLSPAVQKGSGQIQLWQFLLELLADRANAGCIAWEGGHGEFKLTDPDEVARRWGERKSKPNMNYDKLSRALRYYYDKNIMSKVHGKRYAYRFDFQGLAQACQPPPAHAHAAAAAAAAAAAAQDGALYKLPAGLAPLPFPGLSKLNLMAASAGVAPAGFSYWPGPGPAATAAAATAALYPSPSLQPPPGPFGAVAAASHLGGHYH
# Summary of the method: as §1
# ETV5 = ETV5 (Homo sapiens, UniProt P41161 1-510); details: protein: recombinant; tags: N-terminal GST; dsDNA, one strand shown
# Summary of the method: as §1
# HSF1 = HSF1 (Homo sapiens, UniProt Q00613 1-529); details: protein: recombinant; tags: N-terminal GST; chain copies: 3; dsDNA, one strand shown
# Summary of the method: as §1
# SPIC = target: T8, SPIC (Homo sapiens, UniProt Q8N5J4 1-248); details: protein: recombinant; tags: N-terminal GST; dsDNA, one strand shown
# T8 sequence: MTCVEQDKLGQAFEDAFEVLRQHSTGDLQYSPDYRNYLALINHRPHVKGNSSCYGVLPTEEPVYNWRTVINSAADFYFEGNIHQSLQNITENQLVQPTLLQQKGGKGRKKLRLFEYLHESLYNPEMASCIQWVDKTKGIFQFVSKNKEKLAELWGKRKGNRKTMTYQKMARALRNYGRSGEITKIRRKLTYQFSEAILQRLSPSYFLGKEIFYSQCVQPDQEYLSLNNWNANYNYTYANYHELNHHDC
# Summary of the method: as §1
# ELF4 = ELF4 (Homo sapiens, UniProt Q99607 1-663); details: protein: recombinant; tags: N-terminal GST; dsDNA, one strand shown
# Summary of the method: as §1
# ELK4 = target: T9, ELK4 (Homo sapiens, UniProt P28324-2 1-405); details: protein: recombinant; tags: N-terminal GST; dsDNA, one strand shown
# T9 sequence: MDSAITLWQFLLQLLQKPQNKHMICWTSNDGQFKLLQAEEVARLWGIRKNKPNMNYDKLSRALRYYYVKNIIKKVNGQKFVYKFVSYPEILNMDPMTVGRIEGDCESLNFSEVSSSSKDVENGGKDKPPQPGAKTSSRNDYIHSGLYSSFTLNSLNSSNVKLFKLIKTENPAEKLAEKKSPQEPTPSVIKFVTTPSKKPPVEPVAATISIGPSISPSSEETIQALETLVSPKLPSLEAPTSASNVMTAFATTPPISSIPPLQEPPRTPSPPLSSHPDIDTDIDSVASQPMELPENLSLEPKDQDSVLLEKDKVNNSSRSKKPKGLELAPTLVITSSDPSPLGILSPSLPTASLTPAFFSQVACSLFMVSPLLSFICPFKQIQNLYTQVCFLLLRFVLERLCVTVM
# Summary of the method: as §1
# ETV2 = target: T10, ETV2 (Homo sapiens, UniProt O00321 1-342); details: protein: recombinant; tags: N-terminal GST; dsDNA, one strand shown
# T10 sequence: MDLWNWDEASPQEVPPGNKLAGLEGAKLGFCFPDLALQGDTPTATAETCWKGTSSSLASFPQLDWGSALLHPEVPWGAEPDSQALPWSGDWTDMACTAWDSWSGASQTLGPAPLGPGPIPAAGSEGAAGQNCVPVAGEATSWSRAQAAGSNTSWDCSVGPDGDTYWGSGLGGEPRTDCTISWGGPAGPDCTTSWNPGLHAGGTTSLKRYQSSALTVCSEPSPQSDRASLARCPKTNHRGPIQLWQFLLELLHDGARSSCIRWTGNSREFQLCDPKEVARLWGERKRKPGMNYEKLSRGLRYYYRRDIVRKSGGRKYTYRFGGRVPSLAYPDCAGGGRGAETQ
# Summary of the method: as §1
# ELF3 = target: T11, ELF3 (Homo sapiens, UniProt P78545 1-371); details: protein: recombinant; tags: N-terminal GST; dsDNA, one strand shown
# T11 sequence: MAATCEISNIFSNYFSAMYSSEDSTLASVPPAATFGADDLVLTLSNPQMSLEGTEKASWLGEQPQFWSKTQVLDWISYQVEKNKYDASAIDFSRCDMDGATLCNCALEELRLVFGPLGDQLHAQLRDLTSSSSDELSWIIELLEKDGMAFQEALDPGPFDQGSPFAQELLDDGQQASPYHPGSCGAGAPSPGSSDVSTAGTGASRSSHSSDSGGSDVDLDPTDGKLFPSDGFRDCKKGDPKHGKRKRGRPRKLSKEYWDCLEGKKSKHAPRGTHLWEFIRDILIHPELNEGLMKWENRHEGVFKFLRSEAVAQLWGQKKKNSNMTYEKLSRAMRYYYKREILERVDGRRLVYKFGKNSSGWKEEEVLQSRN
# Summary of the method: as §1
# CRX = CRX (Homo sapiens, UniProt O43186 1-299); details: protein: recombinant; tags: N-terminal GST; dsDNA, one strand shown
# Summary of the method: as §1
# ETV1 = ETV1 (Homo sapiens, UniProt P50549 1-477); details: protein: recombinant; tags: N-terminal GST; dsDNA, one strand shown
# Summary of the method: as §1
# HSF1, sequence (Q00613 whole entry): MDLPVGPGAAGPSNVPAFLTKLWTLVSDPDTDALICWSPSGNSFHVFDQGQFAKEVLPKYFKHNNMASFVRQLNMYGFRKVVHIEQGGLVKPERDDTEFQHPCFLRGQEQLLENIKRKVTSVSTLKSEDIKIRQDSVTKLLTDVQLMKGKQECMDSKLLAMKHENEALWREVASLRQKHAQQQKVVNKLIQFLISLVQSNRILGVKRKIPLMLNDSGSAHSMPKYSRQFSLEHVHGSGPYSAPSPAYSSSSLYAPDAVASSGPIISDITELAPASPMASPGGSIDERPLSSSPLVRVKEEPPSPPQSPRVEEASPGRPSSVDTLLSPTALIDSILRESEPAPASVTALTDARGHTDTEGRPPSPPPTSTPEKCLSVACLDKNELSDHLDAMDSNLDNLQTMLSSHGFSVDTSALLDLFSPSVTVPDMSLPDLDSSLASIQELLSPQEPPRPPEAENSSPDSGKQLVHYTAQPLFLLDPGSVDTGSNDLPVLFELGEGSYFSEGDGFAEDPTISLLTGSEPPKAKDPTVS
# ELF1, sequence (P32519 whole entry): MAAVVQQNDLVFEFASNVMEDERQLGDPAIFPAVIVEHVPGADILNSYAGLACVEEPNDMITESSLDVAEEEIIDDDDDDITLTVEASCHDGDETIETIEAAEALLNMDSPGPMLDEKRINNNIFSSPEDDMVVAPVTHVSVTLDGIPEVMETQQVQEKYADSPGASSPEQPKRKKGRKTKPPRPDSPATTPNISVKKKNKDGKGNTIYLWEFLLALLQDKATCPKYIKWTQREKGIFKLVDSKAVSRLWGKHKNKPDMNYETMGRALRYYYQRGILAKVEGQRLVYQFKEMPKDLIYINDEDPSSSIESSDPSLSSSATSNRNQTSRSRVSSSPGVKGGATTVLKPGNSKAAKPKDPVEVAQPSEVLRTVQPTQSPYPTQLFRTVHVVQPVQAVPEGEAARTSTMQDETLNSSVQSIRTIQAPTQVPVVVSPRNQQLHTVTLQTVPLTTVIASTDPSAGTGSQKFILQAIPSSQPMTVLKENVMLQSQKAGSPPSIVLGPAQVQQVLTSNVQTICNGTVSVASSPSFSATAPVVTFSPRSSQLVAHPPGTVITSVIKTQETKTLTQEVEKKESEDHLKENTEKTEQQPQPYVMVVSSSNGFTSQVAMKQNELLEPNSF
# ETV5, sequence (P41161 whole entry): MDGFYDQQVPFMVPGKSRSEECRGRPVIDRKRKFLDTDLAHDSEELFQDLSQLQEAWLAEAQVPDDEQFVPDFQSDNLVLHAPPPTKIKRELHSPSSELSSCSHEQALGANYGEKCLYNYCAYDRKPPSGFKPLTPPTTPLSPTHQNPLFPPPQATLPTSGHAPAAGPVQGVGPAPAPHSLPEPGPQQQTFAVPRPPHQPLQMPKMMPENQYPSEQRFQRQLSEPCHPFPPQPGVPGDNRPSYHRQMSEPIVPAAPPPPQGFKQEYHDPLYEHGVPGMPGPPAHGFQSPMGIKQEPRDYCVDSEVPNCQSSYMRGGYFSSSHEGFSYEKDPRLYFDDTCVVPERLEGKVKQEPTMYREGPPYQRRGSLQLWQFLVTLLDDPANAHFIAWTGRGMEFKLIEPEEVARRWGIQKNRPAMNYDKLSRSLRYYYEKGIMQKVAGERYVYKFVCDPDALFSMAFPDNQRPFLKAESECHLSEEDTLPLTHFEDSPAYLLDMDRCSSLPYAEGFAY
# ELF4, sequence (Q99607 whole entry): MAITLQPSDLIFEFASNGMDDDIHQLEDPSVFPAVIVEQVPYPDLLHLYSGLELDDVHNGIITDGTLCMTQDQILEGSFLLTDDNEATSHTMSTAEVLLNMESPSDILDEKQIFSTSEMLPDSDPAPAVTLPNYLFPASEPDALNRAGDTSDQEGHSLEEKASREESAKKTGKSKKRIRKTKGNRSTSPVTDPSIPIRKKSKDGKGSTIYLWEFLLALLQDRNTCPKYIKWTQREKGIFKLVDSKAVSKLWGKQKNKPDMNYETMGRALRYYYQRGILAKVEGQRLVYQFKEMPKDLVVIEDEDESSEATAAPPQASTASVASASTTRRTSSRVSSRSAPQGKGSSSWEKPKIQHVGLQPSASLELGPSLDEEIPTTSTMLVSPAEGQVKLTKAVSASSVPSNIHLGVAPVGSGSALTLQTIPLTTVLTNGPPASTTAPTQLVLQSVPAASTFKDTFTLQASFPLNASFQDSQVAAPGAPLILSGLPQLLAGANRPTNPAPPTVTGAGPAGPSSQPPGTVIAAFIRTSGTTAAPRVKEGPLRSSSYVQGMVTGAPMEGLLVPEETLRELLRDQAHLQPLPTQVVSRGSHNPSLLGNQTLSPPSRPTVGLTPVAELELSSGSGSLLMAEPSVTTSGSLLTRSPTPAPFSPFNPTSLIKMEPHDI
# CRX, sequence (O43186 whole entry): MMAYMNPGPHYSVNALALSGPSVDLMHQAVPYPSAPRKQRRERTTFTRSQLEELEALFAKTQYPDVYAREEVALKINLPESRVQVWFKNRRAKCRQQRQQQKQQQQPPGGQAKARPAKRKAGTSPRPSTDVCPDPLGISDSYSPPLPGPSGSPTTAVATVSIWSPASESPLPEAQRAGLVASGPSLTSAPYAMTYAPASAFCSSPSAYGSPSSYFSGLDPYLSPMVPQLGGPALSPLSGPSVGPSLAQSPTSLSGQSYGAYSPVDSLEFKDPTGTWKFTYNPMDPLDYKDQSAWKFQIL
# SPIB, sequence (Q01892 whole entry): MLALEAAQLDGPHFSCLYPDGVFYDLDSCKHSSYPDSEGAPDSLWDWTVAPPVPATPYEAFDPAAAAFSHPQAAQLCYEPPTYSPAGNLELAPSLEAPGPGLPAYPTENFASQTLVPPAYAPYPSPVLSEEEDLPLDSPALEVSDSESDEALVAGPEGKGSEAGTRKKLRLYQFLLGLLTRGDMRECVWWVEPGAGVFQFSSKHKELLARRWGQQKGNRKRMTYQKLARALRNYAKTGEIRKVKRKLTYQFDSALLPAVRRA
# ETV1, sequence (P50549 whole entry): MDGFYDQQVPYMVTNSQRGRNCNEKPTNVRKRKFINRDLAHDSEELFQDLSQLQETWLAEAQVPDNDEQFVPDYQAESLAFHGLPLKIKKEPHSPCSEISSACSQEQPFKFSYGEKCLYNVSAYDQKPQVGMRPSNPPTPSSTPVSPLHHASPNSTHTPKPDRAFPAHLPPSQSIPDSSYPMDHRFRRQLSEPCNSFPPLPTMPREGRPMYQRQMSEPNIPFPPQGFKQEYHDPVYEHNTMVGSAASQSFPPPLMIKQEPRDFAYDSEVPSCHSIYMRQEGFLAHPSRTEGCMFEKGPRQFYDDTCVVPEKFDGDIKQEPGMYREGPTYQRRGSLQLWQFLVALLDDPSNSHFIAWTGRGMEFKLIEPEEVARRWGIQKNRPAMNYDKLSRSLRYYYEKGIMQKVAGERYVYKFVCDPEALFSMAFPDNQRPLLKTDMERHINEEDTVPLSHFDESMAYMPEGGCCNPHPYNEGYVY
sequence,measurement,setting,value
ACTTTT,binding signal,FLI1,"1.43 fold enrichment (6-mer frequency, TF over GST control)"
same,binding signal,ELK1,"1.32 fold enrichment (6-mer frequency, TF over GST control)"
same,binding signal,GABPA,"1.34 fold enrichment (6-mer frequency, TF over GST control)"
same,binding signal,ERG,"1.21 fold enrichment (6-mer frequency, TF over GST control)"
same,binding signal,ELF1,"1.21 fold enrichment (6-mer frequency, TF over GST control)"
same,binding signal,EHF,"1.21 fold enrichment (6-mer frequency, TF over GST control)"
same,binding signal,SPI1,"1.26 fold enrichment (6-mer frequency, TF over GST control)"
same,binding signal,SPIB,"1.34 fold enrichment (6-mer frequency, TF over GST control)"
same,binding signal,ELK3,"1.14 fold enrichment (6-mer frequency, TF over GST control)"
same,binding signal,FEV,"1.25 fold enrichment (6-mer frequency, TF over GST control)"
same,binding signal,ETV5,"1.27 fold enrichment (6-mer frequency, TF over GST control)"
same,binding signal,HSF1,"1.25 fold enrichment (6-mer frequency, TF over GST control)"
same,binding signal,SPIC,"1.35 fold enrichment (6-mer frequency, TF over GST control)"
same,binding signal,ELF4,"1.32 fold enrichment (6-mer frequency, TF over GST control)"
same,binding signal,ELK4,"1.25 fold enrichment (6-mer frequency, TF over GST control)"
same,binding signal,ETV2,"1.25 fold enrichment (6-mer frequency, TF over GST control)"
same,binding signal,ELF3,"1.45 fold enrichment (6-mer frequency, TF over GST control)"
same,binding signal,CRX,"1.25 fold enrichment (6-mer frequency, TF over GST control)"
same,binding signal,ETV1,"1.32 fold enrichment (6-mer frequency, TF over GST control)"
